In PubChem BioAssay one finds z-score and composite z-score data, which are given here for 13 molecules.

Active and inactive are the calls of the source. Unless noted, how the calls were made is not given here.

Test [1] can be described thus: resazurin metabolic signal in HepG2 cells – cell-based, resazurin fluorescence, 24 h, PK04 Diversity Set, profiling panel (AID 1172). Further: test concentration not given here. The conditions noted are these: HepG2 viability, higher = more signal. Background: Resazurin is reduced to fluorescent resorufin, in cell work by metabolically active cells.
Test [2] in a line: budding yeast growth changes without added modifier – OD600, strain BY4716, 24 h, basal condition, primary screen (AID 1173). The conditions noted are these: S. cerevisiae BY4716 growth, OD600, 24 h; higher = more signal, called active from +8 up or from −8 down.
Test [3] in a line: viability profiling in MM1S myeloma cells – cell-based, resazurin fluorescence, basal, 24 h, PK04 Diversity Set, profiling panel (AID 1174). Further: test concentration not given here. The settings on record: higher = more signal, called active from +8 up or from −8 down.
For test [4], the target named is Dihydroorotate dehydrogenase (quinone), mitochondrial (Plasmodium falciparum (isolate 3D7)) (UniProt Q08210). The experiment in a line: inhibition of P. falciparum DHODH – biochemical, C-terminal His tag, absorbance 600 nm, primary screen (AID 1175).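 Further: recombinant parasite enzyme with a five histidine tag at its C terminus; test concentration not given here.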 The conditions noted are these: PfDHODH enzyme, DCIP absorbance 600 nm; higher = more signal, called active from +8 up or from −8 down.

The nature of test [5]: inhibition of PAO1 biofilm formation – strain PAO1, LB-PBS medium, absorbance 600 nm, primary screen (AID 1176). Further: test concentration not given here. The conditions noted are these: P. aeruginosa PAO1 growth/biofilm, A600, 12 h; higher = more signal.
Test [6] in a line: growth modulation of vineyard yeast isolate – strain RM11-1a, OD600, basal, 24 h, primary screen (AID 1177).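 Further: cultures grown under basal conditions with no added stressor; test concentration not given here.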 The settings on record: S. cerevisiae RM11-1a growth, OD600, 24 h; higher = more signal, called active from +8 up or from −8 down.
A short description of test [7]: growth of efflux-deficient E. coli DRC39 – strain DRC39, OD650, 24 h, E. coli filamentation inducers, primary screen (AID 1178).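 Further: growth measured as culture turbidity by optical density at 650 nm; test concentration not given here.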 The settings on record: E. coli DRC39 acrAB, higher = more signal, called active from +8 up or from −8 down.
A short description of test [8]: growth of efflux-deficient E. coli DRC39 – strain DRC39, OD650, 48 h, E. coli filamentation inducers, primary screen (AID 1179).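 Further: screen aims at cell division blockers that make cells filament.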 The conditions noted are these: E. coli DRC39 delta-acrAB growth, higher = more signal, called active from +8 up or from −8 down.
Test [9] is described as follows: viability profiling in RPMI8226 myeloma cells – cell-based, resazurin fluorescence, basal, 24 h, PK04 Diversity Set, profiling panel (AID 1180).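 Further: RPMI8826 multiple myeloma cell line at 5000 cells per well; test concentration not given here.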 The settings on record: higher = more signal.
Test [10] has as its target E3 ubiquitin-protein ligase XIAP (Homo sapiens) (UniProt P98170). The test is described as follows: small molecules binding XIAP protein – biophysical, small-molecule microarray, fluorescence 635 nm, primary screen (AID 1181).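 Further: score merges 667 nm emission and signal to noise over triplicate slides.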 The settings on record: higher = more signal.

Chain of Dihydroorotate dehydrogenase (quinone), mitochondrial (Plasmodium falciparum (isolate 3D7)) (Q08210 whole entry, looked up): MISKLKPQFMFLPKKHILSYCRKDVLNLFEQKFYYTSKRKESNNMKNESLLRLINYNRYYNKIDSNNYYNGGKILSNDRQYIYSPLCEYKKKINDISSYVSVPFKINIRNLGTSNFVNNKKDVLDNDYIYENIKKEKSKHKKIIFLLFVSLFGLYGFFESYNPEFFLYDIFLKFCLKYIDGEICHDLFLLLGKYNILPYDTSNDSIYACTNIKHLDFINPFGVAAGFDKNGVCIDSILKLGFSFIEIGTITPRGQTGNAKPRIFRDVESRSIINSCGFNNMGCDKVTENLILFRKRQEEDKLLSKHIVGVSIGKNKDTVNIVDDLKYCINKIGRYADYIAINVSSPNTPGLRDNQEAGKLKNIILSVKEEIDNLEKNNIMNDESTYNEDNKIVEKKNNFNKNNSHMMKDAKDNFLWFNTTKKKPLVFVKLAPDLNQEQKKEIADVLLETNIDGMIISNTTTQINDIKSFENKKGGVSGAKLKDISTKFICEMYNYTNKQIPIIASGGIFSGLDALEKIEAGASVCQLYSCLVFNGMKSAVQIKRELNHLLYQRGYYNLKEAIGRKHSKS
Chain of E3 ubiquitin-protein ligase XIAP (Homo sapiens) (P98170 whole entry, looked up): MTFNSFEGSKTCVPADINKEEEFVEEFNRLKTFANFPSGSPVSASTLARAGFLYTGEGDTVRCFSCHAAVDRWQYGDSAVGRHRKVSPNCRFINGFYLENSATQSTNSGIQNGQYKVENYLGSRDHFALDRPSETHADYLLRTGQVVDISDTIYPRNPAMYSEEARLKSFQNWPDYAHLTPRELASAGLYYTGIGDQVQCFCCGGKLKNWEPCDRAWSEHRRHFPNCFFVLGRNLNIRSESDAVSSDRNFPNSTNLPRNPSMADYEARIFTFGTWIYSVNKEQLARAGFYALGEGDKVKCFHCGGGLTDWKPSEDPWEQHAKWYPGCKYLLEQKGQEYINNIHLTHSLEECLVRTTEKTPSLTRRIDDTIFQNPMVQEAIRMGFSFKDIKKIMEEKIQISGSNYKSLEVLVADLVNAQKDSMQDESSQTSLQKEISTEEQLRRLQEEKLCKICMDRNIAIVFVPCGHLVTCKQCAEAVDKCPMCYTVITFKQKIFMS

In the case of `C[C@@H](ON=C1[C@H]2CCn3c(=O)n(-c4ccccc4)c(=O)n3[C@H]2[C@H](O)[C@@H]2O[C@H]12)c1cn([C@@H]2COC[C@H]2O)nn1`, the z-score in test [1] is -0.311; in test [2], 0.337 (inactive); in test [3] it was -0.739 (inactive); in test [5], 0.523 (inactive); in [6], -1.01 (inactive); in test [7] it was 0.0645 (inactive). For the same molecule, the z-score is -0.317 (inactive) in test [8] and -0.715 in [9]. The composite z-score was -0.642 (inactive) in test [4] and -0.189 in test [10].

`CO[C@H]1COC(=O)[C@H](C)NC(=O)[C@@H](C)COC(=O)[C@H]2CCCN2C(=O)CC=C[C@H]1C`: the z-score in test [1] was -0.384; in test [2] it was -0.739 (inactive); in test [3], 0.0177 (inactive); in test [5], -0.655 (inactive); in test [6], -0.382 (inactive); in [7] it was 0.491 (inactive). For the same molecule, the z-score in [8] is 0.206 (inactive); in test [9], -0.65. Besides, the composite z-score in test [4] is -2.21 (inactive); in test [10] it was -0.354.

`O=C1C[C@@H](O)[C@@H](O)[C@@H]2[C@@H]3C(=O)N(C[C@@H]4CCCO4)C(=O)[C@@H]3CC[C@H]12`: the z-score in [1] is -0.57; in [2], -0.189 (inactive); in [3] it was -0.0898 (inactive); in [5] it was -0.744 (inactive); in test [6], 0.739 (inactive); in test [7], 0.343 (inactive). Further, the z-score in test [8] is 0.17 (inactive); in test [9], -0.449. The composite z-score in [4] is 0.602 (inactive); in test [10] it was -0.28.

In the case of `CCC=CCCC(OC(=O)c1ccc(Br)cc1)C1=CCCCC1=O` (stereo not given), the z-score is -0.0791 in test [1]; -2.43 (inactive) in test [2]; -1.06 (inactive) in test [3]; 0.119 (inactive) in [5]; -0.791 (inactive) in test [6]; 0.181 (inactive) in test [7]. The z-score in test [8] is 0.0322 (inactive); in [9], -0.88. The composite z-score in test [4] is -1.38 (inactive); in test [10] it was -0.291.

As for `CCCNC(=O)OC[C@H]1O[C@H](CCON=C(C)CCN2CCCc3nc(C)c(C)cc32)C=C[C@@H]1Oc1ccc(OC)cc1`, the z-score in test [1] was 0.691; in test [2], 0.766 (inactive); in [3], -0.291 (inactive); in [5] it was 0.9 (inactive); in [6], -0.295 (inactive); in [7], 0.908 (inactive). Further, the results for the z-score in [8] and in [9] were 0.557 (inactive) and 1.46, respectively. Further, the composite z-score is 0.0151 (inactive) in test [4] and 0.284 in test [10].

`COC(=O)CC=C[C@@H](C)[C@H](OCc1cccc(-c2ccccc2)c1)C1CCCCC1`: the z-score in test [1] is -0.307; in test [2], -0.0348 (inactive); in test [3] it was 0.45 (inactive); in test [5], -0.409 (inactive); in test [6] it was 1.82 (inactive); in test [7], -0.933 (inactive). Moreover, the results for the z-score in test [8] and in test [9] were -0.661 (inactive) and 0.403, respectively. Further, the values for the composite z-score in test [4] and in test [10] were -3.69 (inactive) and -0.267, respectively.

In the case of `Cc1cc2c(nc1C)CCCCN2CC(C)ON=C[C@@H](C)[C@H](OCc1ccccc1)C(C)C` (stereo not given in full), the z-score was 1.48 in [1]; -5.49 (inactive) in test [2]; 0.674 (inactive) in test [3]; 0.675 (inactive) in test [5]; -1.02 (inactive) in test [6]; -0.152 (inactive) in [7]. In addition, the z-score in test [8] was -0.4 (inactive); in test [9] it was 1.4. Moreover, the composite z-score was -0.983 (inactive) in test [4] and 0.0856 in test [10].

`CC(C)=CCCC(C)=CCON=C1C[C@@H](O)[C@@H](O)[C@@H]2[C@@H]3C(=O)N(C4CCCCC4)C(=O)[C@@H]3CC[C@@H]12`: the z-score in test [1] is -0.199; in test [2], -0.81 (inactive); in [3], -0.454 (inactive); in test [5], 0.565 (inactive); in [6], -0.709 (inactive); in test [7], 0.0915 (inactive). The z-score in [8] was -0.742 (inactive); in test [9], -0.51. For the same molecule, the figures for the composite z-score in [4] and in [10] were -0.42 (inactive) and 0.0905, respectively.

Take `CCOC(=O)NN=C1C[C@@H](O)[C@@H](O)[C@@H]2[C@@H]3C(=O)N([C@@H](C)c4ccccc4)C(=O)[C@@H]3CC[C@@H]12`: the z-score in [1] was 0.13; in [2], -0.608 (inactive); in test [3], -0.371 (inactive); in test [5] it was -0.72 (inactive); in test [6] it was -0.645 (inactive); in [7], -0.654 (inactive). Besides, the z-score in test [8] was -0.23 (inactive); in [9], -0.436. Also, the composite z-score in test [4] was -0.0776 (inactive); in [10] it was -0.202.

As for `CCOC(=O)[C@H](Cc1ccccc1)NC(=O)CCC1CC(OC(=O)NCCc2ccc(F)cc2)CC2(CCCC(COC(=O)NCCc3ccc(Cl)cc3)O2)O1` (stereo not given in full), the z-score in test [1] is 0.072; in [2] it was -0.0784 (inactive); in [3] it was 0.231 (inactive); in test [5] it was -0.0569 (inactive); in test [6] it was 0.809 (inactive); in test [7], 0.869 (inactive). Besides, the figures for the z-score in test [8] and in [9] were 0.721 (inactive) and 0.28, respectively. Also, the composite z-score is -0.161 (inactive) in test [4] and -0.0177 in test [10].

Consider `COC(=O)CC=C[C@@H](C)[C@@H](C=NO[C@@H](C)c1cn([C@H](CO)Cc2ccccc2)nn1)NS(=O)(=O)c1ccc(C)cc1`, for which the z-score is -1.21 in [1]; -0.913 (inactive) in test [2]; -0.412 (inactive) in [3]; -1.54 (inactive) in test [5]; -2.06 (inactive) in test [6]; 0.196 (inactive) in [7]. Also, the values for the z-score in [8] and in test [9] were 0.364 (inactive) and -0.808, respectively. The composite z-score in test [4] is -1.16 (inactive); in test [10] it was -0.349.

As for `CCCCc1nc2c(c3c1C[C@H](C)OC3)CN(CCOc1ccccc1)CC2`, the z-score in test [1] was -0.492; in test [2], -3.28 (inactive); in test [3], 0.422 (inactive); in test [5], 1.1 (inactive); in test [6], -1.49 (inactive); in test [7], 1.18 (inactive). Besides, the z-score is -0.908 (inactive) in [8] and 0.386 in test [9]. Besides, the composite z-score in test [4] is -0.845 (inactive); in test [10], 0.437.

`CON=C(C)CCC(=O)OC[C@H]1O[C@H](c2ccccc2)C=C[C@@H]1Oc1ccc(OC)cc1`: the z-score in test [1] was 0.0444; in test [2], 0.831 (inactive); in [3], 0.289 (inactive); in test [5] it was 0.0981 (inactive); in [6], 1.44 (inactive); in [7], 0.732 (inactive). For the same molecule, the z-score in test [8] was -1.76 (inactive); in test [9], 0.268. In addition, the composite z-score in test [4] was -0.0389 (inactive); in [10], 0.0619.
